The panel holds about 79,000 compounds, 15% with a hit somewhere; the sample as a whole holds those more often. Calls of active or inactive are those of the source. Rule as the data show it: active = growth inhibition above about 70%; inactive = the rest.
What was measured:
[1] = NCI Yeast Anticancer Drug Screen. Data for the rad50 strain (AID 155);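 also: 0% = growth of vehicle-only cultures of the same strain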; conditions: S. cerevisiae rad50 strain growth inhibition, hits give high values
How it was run: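 Compounds were tested on a yeast strain with an engineered DNA damage repair alteration; the reported value is growth inhibition normalised to vehicle treatment.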

[2] = NCI Yeast Anticancer Drug Screen. Data for the mec2-1 strain (AID 157); conditions: S. cerevisiae mec2-1 strain, hits give high values
How it was run: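 Test agents were screened against the mec2-1 yeast strain, with defined DNA repair or cell cycle alteration. Growth was scored as inhibition against vehicle-only controls.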

[3] = NCI Yeast Anticancer Drug Screen. Data for the sgs1 mgt1 strain (AID 161);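 also: 0% = growth of cultures given vehicle only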; conditions: S. cerevisiae sgs1 mgt1 strain, hits give high values
How it was run: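 Mutant yeast exposed to compound; growth scored against vehicle-only wells.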

[4] = NCI Yeast Anticancer Drug Screen. Data for the cln2 rad14 strain (AID 165);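 also: 0% = growth equal to vehicle treated cultures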; conditions: S. cerevisiae cln2 rad14 strain, hits give high values
How it was run: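 Growth of compound-exposed yeast (cln2 rad14 genotype) measured and expressed as inhibition relative to vehicle.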

[5] = NCI Yeast Anticancer Drug Screen. Data for the bub3 strain (AID 167); conditions: S. cerevisiae bub3 mutant strain, hits give high values
How it was run: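 Growth of a checkpoint-deficient yeast mutant is measured after compound exposure. Values represent inhibition relative to vehicle.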

[6] = NCI Yeast Anticancer Drug Screen. Data for the mlh1 rad18 strain (AID 175); conditions: S. cerevisiae mlh1 rad18 strain growth inhibition, hits give high values
How it was run: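 In this whole-cell yeast screen, a strain with altered DNA damage repair is challenged with compound, and its growth is measured against matched vehicle-treated controls.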

[7] = at 5.0 µM (retest, dose inferred, filed as 0.5)
[8] = at 50.0 µM (retest, dose inferred, filed as 5.0)

Measured: growth inhibition

COc1ccc(-c2c(CO)cc(OC)c(OC)c2OC)c(CO)c1
inactive: [1]; [7] -1% | [1]; [8] 6% | [2]; [7] -9% | [2]; [8] 21% | [3]; [7] -5% | [3]; [8] 22% | [3]; at 50.0 µM 64.5% | [4]; [7] -2% | [4]; [8] 10% | [5]; [7] 1% | [5]; [8] 43% | [6]; [7] 13% | [6]; [8] 41%
active: [1]; at 50.0 µM 93.5% | [2]; at 50.0 µM 98.8% | [4]; at 50.0 µM 98% | [5]; at 50.0 µM 98.7% | [6]; at 50.0 µM 99%

O=C1/C(=C/c2cccc(O)c2)COc2ccccc21
active: [1]; [8] 95% | [1]; at 50.0 µM 93.8% | [2]; [8] 98% | [2]; at 50.0 µM 96.1% | [3]; [8] 98% | [3]; at 50.0 µM 96.2% | [4]; [8] 95% | [4]; at 50.0 µM 91.6% | [5]; [8] 95% | [5]; at 50.0 µM 95.8% | [6]; [7] 77% | [6]; [8] 97% | [6]; at 50.0 µM 96.8%
inactive: [1]; [7] 21% | [2]; [7] 34% | [3]; [7] 63% | [4]; [7] 9% | [5]; [7] 58%

CSC(=S)n1nc(-c2ccccc2)c(N=Nc2ccccc2[N+](=O)[O-])c1C
active: [1]; [8] 92% | [1]; at 50.0 µM 97% | [2]; [8] 96% | [2]; at 50.0 µM 96.2% | [3]; [8] 96% | [3]; at 50.0 µM 97% | [4]; [8] 94% | [4]; at 50.0 µM 92% | [5]; [8] 95% | [5]; at 50.0 µM 94.3% | [6]; [8] 93% | [6]; at 50.0 µM 98%
inactive: [1]; [7] -1% | [2]; [7] -4% | [3]; [7] 5% | [4]; [7] -12% | [5]; [7] 0% | [6]; [7] -1%

CC(C(=O)NN)C(O)C(C)(C)O (stereo not given)
inactive: [1]; [7] 3% | [1]; [8] -5% | [1]; at 50.0 µM 58.7% | [2]; [7] -5% | [2]; [8] -10% | [2]; at 50.0 µM 3.8% | [3]; [7] 1% | [3]; [8] 3% | [3]; at 50.0 µM -7.4% | [4]; [7] 1% | [4]; [8] -9% | [4]; at 50.0 µM -47.5% | [5]; [7] -2% | [5]; [8] 1% | [5]; at 50.0 µM -5.85% | [6]; [7] 7% | [6]; [8] 4% | [6]; at 50.0 µM 6.05%

COc1ccc(/C=C(/C#N)c2ccccc2)cc1
inactive: [1]; [7] 8% | [1]; [8] -2% | [1]; at 50.0 µM 67.1% | [2]; [7] 9% | [2]; [8] 27% | [2]; at 50.0 µM 19.6% | [3]; [7] 9% | [3]; [8] 2% | [4]; [7] 1% | [4]; [8] 4% | [4]; at 50.0 µM 16.4% | [5]; [7] 10% | [5]; [8] 55% | [6]; [7] 5% | [6]; [8] 19% | [6]; at 50.0 µM 69%
active: [3]; at 50.0 µM 81.5% | [5]; at 50.0 µM 73.5%

ICCCCSc1cc(-c2ccccc2)[o+]c2ccccc12
inactive: [1]; [7] 23% | [2]; [7] 10% | [2]; [8] 51% | [3]; [7] 19% | [4]; [7] 1% | [4]; [8] 49% | [4]; at 50.0 µM 24.3% | [5]; [7] 7% | [6]; [7] 11%
active: [1]; [8] 92% | [1]; at 50.0 µM 93% | [2]; at 50.0 µM 72.2% | [3]; [8] 75% | [3]; at 50.0 µM 75.2% | [5]; [8] 85% | [5]; at 50.0 µM 75.4% | [6]; [8] 71% | [6]; at 50.0 µM 88.8%

NC1CCCCC1N.O=C([O-])c1ccc(N=Nc2cccc([N+](=O)[O-])c2)cc1O.O=C([O-])c1ccc(N=Nc2cccc([N+](=O)[O-])c2)cc1O.[Pt+4]
inactive: [1]; [7] 15% | [1]; [8] 23% | [1]; at 50.0 µM -2.95% | [2]; [7] 18% | [2]; [8] 36% | [2]; at 50.0 µM -2.45% | [3]; [7] -20% | [3]; [8] 36% | [3]; at 50.0 µM 3% | [4]; [7] -8% | [4]; [8] 20% | [4]; at 50.0 µM -18.6% | [5]; [7] 28% | [5]; [8] 45% | [5]; at 50.0 µM -19.4% | [6]; [7] 25% | [6]; [8] 34% | [6]; at 50.0 µM 6.8%

O=C1CNCCCN2CCN(CCCNCC(=O)Nc3ccc(cc3)S(=O)(=O)c3ccc(cc3)NC(=O)CNCCCN3CCN(CCCNCC(=O)Nc4ccc(cc4)S(=O)(=O)c4ccc(cc4)N1)CC3)CC2
inactive: [1]; [7] 1% | [2]; [7] -25% | [3]; [7] -14% | [4]; [7] -5% | [5]; [7] -3% | [6]; [7] -11%
active: [1]; [8] 99% | [1]; at 50.0 µM 98.8% | [2]; [8] 99% | [2]; at 50.0 µM 98.8% | [3]; [8] 99% | [3]; at 50.0 µM 99% | [4]; [8] 99% | [4]; at 50.0 µM 96.8% | [5]; [8] 99% | [5]; at 50.0 µM 97.8% | [6]; [8] 99% | [6]; at 50.0 µM 98.7%

Oc1[nH]c2ccccc2c1N=NC(=S)NCc1ccccn1
inactive: [1]; [7] 9% | [2]; [7] 2% | [3]; [7] 22% | [4]; [7] 31% | [5]; [7] 3% | [6]; [7] 26%
active: [1]; [8] 99% | [1]; at 50.0 µM 77.4% | [2]; [8] 99% | [2]; at 50.0 µM 86.3% | [3]; [8] 98% | [3]; at 50.0 µM 90.9% | [4]; [8] 99% | [4]; at 50.0 µM 90.5% | [5]; [8] 99% | [5]; at 50.0 µM 90.8% | [6]; [8] 99% | [6]; at 50.0 µM 91.8%

CNCC(OB(c1ccccc1)c1ccccc1)c1ccccc1 (stereo not given)
inactive: [1]; [7] 4% | [1]; at 50.0 µM -22.9% | [2]; [7] 12% | [2]; at 50.0 µM -5.2% | [3]; [7] 1% | [3]; at 50.0 µM 61.7% | [4]; [7] 9% | [4]; at 50.0 µM -26.6% | [5]; [7] -7% | [5]; at 50.0 µM 5.75% | [6]; [7] 0% | [6]; at 50.0 µM 44.1%
active: [1]; [8] 99% | [2]; [8] 99% | [3]; [8] 95% | [4]; [8] 99% | [5]; [8] 99% | [6]; [8] 99%

From PubChem BioAssay (NCI)
